26 compounds from PubChem BioAssay (EPA / NIEHS) can be followed below.

Inconclusive results are not listed. Active and inactive are the calls of the source. How the source made its calls: active means hit-call score of the fitted dose curve at least 0.9, where 1 is the maximum; inconclusive means response in the unintended direction; inactive means score below 0.9.

Chain of human RAR-related Orphan Receptor gamma (RORg), RORC (gene 6097) (P51449 whole entry, looked up, the tested form may be a part): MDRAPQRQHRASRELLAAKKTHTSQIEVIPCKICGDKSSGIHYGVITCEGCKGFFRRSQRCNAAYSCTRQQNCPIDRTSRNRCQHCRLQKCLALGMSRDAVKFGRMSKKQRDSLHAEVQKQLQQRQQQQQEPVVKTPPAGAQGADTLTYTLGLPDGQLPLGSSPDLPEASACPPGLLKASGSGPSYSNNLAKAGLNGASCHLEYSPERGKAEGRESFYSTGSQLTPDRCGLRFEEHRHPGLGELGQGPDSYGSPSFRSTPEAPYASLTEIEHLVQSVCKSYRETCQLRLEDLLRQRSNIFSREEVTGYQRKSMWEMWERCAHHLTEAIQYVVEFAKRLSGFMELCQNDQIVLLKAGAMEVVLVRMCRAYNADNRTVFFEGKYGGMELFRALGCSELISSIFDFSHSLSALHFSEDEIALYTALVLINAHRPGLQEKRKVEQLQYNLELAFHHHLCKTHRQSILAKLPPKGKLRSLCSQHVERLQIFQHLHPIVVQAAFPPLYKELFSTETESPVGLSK
Chain of human RAR-related Orphan Receptor beta (RORb), RORB (gene 6096) (Q92753 whole entry, looked up, the tested form may be a part): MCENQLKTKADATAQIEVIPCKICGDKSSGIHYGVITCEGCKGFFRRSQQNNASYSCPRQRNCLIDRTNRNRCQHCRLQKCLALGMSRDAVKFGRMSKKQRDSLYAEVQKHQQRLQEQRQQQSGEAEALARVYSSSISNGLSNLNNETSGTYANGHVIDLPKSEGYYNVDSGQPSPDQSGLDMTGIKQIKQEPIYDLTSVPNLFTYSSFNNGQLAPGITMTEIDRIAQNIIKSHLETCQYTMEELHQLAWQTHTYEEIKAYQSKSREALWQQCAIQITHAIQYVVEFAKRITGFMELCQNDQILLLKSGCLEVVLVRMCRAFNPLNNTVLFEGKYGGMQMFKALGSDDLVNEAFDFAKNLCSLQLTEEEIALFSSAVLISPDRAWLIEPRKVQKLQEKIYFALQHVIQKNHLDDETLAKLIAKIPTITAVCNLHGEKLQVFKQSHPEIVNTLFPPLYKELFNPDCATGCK

One test deals with Nuclear receptor subfamily 1 group I member 2 (Homo sapiens) (UniProt O75469). Nature of the test: ATG_PXR_TRANS: Attagene TRANS-FACTORIAL HepG2 Assay for human Pregnane X Receptor (PXR) (AID 2283008). A digest of the protocol: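 Trans-factorial format: exogenous NR-Gal4 fusion activity, not endogenous factor, in transfected human HepG2 liver cells. After 24 h dosing, RNA isolated, reverse-transcribed, amplified and resolved by capillary electrophoresis; induction scored versus DMSO.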
Chain of Nuclear receptor subfamily 1 group I member 2 (Homo sapiens) (O75469 whole entry, looked up, the tested form may be a part): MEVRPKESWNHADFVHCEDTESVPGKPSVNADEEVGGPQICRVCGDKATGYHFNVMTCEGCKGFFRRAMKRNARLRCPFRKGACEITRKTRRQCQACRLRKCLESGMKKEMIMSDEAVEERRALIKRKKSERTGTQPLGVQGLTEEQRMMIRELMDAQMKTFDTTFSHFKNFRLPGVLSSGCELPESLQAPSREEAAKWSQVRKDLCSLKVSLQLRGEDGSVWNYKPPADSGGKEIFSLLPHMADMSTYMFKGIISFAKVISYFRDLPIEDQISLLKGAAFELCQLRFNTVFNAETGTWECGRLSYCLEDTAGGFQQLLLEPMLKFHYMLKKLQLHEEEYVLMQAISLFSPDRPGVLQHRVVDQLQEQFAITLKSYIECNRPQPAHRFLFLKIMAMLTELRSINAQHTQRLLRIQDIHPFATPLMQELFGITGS
Turning to `CCOC(=O)c1ccc(C2CCC(NC[C@H](O)COc3ccc(O)c(NS(C)(=O)=O)c3)CC2)cc1` (stereo partly drawn), the AC50 is 33 µM (active).
For `COC(=O)c1ccccc1O`, the AC50 was 24.9 µM (active).
`CC(=O)OC[C@H]1O[C@@](COC(C)=O)(O[C@H]2O[C@H](COC(C)=O)[C@@H](OC(C)=O)[C@H](OC(C)=O)[C@H]2OC(C)=O)[C@@H](OC(C)=O)[C@@H]1OC(C)=O`: the result was inactive.
On the same count and under the same terms, then `CCCN(C1CCN(C(=O)C2CCNCC2)CC1)[C@@H]1CCc2ccc(OC)cc2C1`, with “inactive”; and `COc1ccc(/C=C/S(=O)(=O)NC(=O)c2ccc(C)cc2Cl)cc1`, with “inactive”.
As for `CC(C)=CCC/C(C)=C\CO`, the AC50 is 8.73 µM (active).
Take `C=CCCCCCCCCC(=O)O`: the result was inactive.
On to `O=C(O)CC(O)C(=O)O` (stereo not drawn), for which the outcome was inactive.
In the case of `CC(=O)c1ccc2c(c1)[C@H](NC(=O)c1ccc(F)cc1)[C@@H](O)C(C)(C)O2`, the AC50 is 12.7 µM (active).
With `Oc1ccc2c(c1)-c1ccccc1C2`, the outcome was inactive.
The same measure, in the same setting: then `CC(C)=CCC/C(C)=C/CO`, with “inactive”.
On to `CCc1cc(SCc2sc(-c3ccc(C(F)(F)F)cc3)nc2CN2CCN(c3ccc(OC)cc3)CC2)ccc1OCC(=O)O`, for which the AC50 is 4.69 µM (active).
In the case of `CCN(C(=O)c1cc(C)cc(OC[C@H](C)Nc2ccncc2)c1)C(C)C`, the AC50 is 7.38 µM (active).
As to `O=c1[nH]c2ccc(S(=O)CCN3CCC(Cc4ccc(F)cc4)CC3)cc2o1` (stereo not drawn), the AC50 was 6.22 µM (active).
For `Fc1ccccc1[C@@H](F)COC1CCC(Nc2ncnc3[nH]ncc23)CC1` (stereo partly drawn), the compound was classed as inactive.
On the same count and under the same terms, then `CCNc1ccccc1`, with “inactive”.
With `CC[C@H](C)C(=O)O[C@H]1C[C@@H](C)C=C2C=C[C@H](C)[C@H](CC[C@@H]3C[C@@H](O)CC(=O)O3)[C@H]21`, the AC50 is 2.51 µM (active).
On the same count and under the same terms, then `COc1cccc(-c2ccc(/C=C\CN3CCCCCC3)cc2Cl)c1`, with 4.81 µM (active).
With `COc1ccc(-n2nc(C(F)F)cc2-c2ccc(S(C)=O)cc2)cc1` (stereo not drawn), the compound was classed as inactive.
Same read-out and setting: then `CCCCCCc1ccc(O)cc1O`, with “inactive”; and `COCCOc1cc2cc(C(=O)NC3CCN(C(C)C)CC3)n(CC(=O)Nc3ccc(Cl)cn3)c2cn1`, with “inactive”; and `CCOC(=O)CC(CC(=O)OCC)(OC(C)=O)C(=O)OCC`, with “inactive”.

The target in a further test is human Retinoic Acid Receptor gamma (RARg), RARG (gene 5916) (UniProt P13631). Kind of test: ATG_RARg_TRANS: Attagene TRANS-FACTORIAL HepG2 Assay for human Retinoic Acid Receptor gamma (RARg) (AID 2283009). The method, boiled down: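 Readout: reporter transcript levels via RT-PCR, 6-FAM primer-extension labelling, HpaI digestion and capillary electrophoresis. Cells: HepG2 carrying transfected RARg-GAL4 chimera plus UAS reporter set. Dosing 24 h; DMSO negative control.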
Chain of human Retinoic Acid Receptor gamma (RARg), RARG (gene 5916) (P13631 whole entry, looked up, the tested form may be a part): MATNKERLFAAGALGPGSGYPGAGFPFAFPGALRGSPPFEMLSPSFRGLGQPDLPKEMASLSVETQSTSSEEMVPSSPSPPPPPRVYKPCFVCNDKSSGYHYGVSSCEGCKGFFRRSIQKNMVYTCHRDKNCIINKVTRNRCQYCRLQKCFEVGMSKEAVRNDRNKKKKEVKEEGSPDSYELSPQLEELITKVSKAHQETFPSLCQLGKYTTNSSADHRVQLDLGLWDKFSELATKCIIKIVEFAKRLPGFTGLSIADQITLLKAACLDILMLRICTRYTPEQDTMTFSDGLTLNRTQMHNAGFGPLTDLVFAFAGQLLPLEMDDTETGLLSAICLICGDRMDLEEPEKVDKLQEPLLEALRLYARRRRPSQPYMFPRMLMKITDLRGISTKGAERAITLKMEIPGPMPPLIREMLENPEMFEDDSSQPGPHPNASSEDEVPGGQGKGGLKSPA
As to `CCOC(=O)c1ccc(C2CCC(NC[C@H](O)COc3ccc(O)c(NS(C)(=O)=O)c3)CC2)cc1` (stereo partly drawn), the outcome was inactive.
On to `COC(=O)c1ccccc1O`, for which the outcome was inactive.
Regarding `CCC(C)(C)C(=O)O[C@H]1C[C@@H](C)C=C2C=C[C@H](C)[C@H](CC[C@@H]3C[C@@H](O)CC(=O)O3)[C@H]21`, the outcome was inactive.
Still for that read-out and setting: then `CCCN(C1CCN(C(=O)C2CCNCC2)CC1)[C@@H]1CCc2ccc(OC)cc2C1`, with “inactive”.
The same measure, in the same setting: then `C=CCCCCCCCCC(=O)O`, with “inactive”.
Still for that read-out and setting: then `O=C(O)CC(O)C(=O)O` (stereo not drawn), with “inactive”.
Regarding `CC(=O)c1ccc2c(c1)[C@H](NC(=O)c1ccc(F)cc1)[C@@H](O)C(C)(C)O2`, the compound was called inactive.
On the same count and under the same terms, then `Oc1ccc2c(c1)-c1ccccc1C2`, with “inactive”; and `CCc1cc(SCc2sc(-c3ccc(C(F)(F)F)cc3)nc2CN2CCN(c3ccc(OC)cc3)CC2)ccc1OCC(=O)O`, with “inactive”.
Still for that read-out and setting: then `CCN(C(=O)c1cc(C)cc(OC[C@H](C)Nc2ccncc2)c1)C(C)C`, with “inactive”; and `O=c1[nH]c2ccc(S(=O)CCN3CCC(Cc4ccc(F)cc4)CC3)cc2o1` (stereo not drawn), with “inactive”; and `CCNc1ccccc1`, with “inactive”.
The same measure, in the same setting: then `COc1ccc(-n2nc(C(F)F)cc2-c2ccc(S(C)=O)cc2)cc1` (stereo not drawn), with “inactive”; and `COCCOc1cc2cc(C(=O)NC3CCN(C(C)C)CC3)n(CC(=O)Nc3ccc(Cl)cn3)c2cn1`, with “inactive”.

The target in another test is human RAR-related Orphan Receptor beta (RORb), RORB (gene 6096) (UniProt Q92753). Nature of the test: ATG_RORb_TRANS: Attagene TRANS-FACTORIAL HepG2 Assay for human RAR-related Orphan Receptor beta (RORb) (AID 2283010). The method, boiled down:
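HepG2, transient MRTU transfection (GAL4-UAS reporters, exogenous NR-Gal4 chimeras); 24 h compound exposure; total RNA → RT-PCR → 6-FAM primer extension → HpaI digest → CE fluorescence. Positive direction vs DMSO baseline.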
Turning to `COc1ccc(/C=C/S(=O)(=O)NC(=O)c2ccc(C)cc2Cl)cc1`, the compound was classed as inactive.
Still for that read-out and setting: then `O=C(O)c1cc(N=Nc2ccc(S(=O)(=O)Nc3ccccn3)cc2)ccc1O`, with “inactive”; and `CC(=O)c1ccc2c(c1)[C@H](NC(=O)c1ccc(F)cc1)[C@@H](O)C(C)(C)O2`, with “inactive”.
Same read-out and setting: then `CC(C)=CCC/C(C)=C/CO`, with “inactive”; and `CCc1cc(SCc2sc(-c3ccc(C(F)(F)F)cc3)nc2CN2CCN(c3ccc(OC)cc3)CC2)ccc1OCC(=O)O`, with “inactive”.
The same measure, in the same setting: then `CCN(C(=O)c1cc(C)cc(OC[C@H](C)Nc2ccncc2)c1)C(C)C`, with “inactive”.
As to `On1ccccc1=S`, the compound was called inactive.
Still for that read-out and setting: then `COCCOc1cc2cc(C(=O)NC3CCN(C(C)C)CC3)n(CC(=O)Nc3ccc(Cl)cn3)c2cn1`, with “inactive”.
Still for that read-out and setting: then `CC(=O)OCCC(C)C`, with “inactive”.

The next test has as its target human RAR-related Orphan Receptor gamma (RORg), RORC (gene 6097) (UniProt P51449). Nature of the test: ATG_RORg_TRANS: Attagene TRANS-FACTORIAL HepG2 Assay for human RAR-related Orphan Receptor gamma (RORg) (AID 2283011). The method, boiled down:
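HepG2 cells transiently transfected with GAL4-UAS reporter units and chimeric RORg-Gal4 construct; after 24 h chemical exposure, reporter mRNA measured by RT-PCR with fluorescent capillary electrophoresis, gain of signal fitted against DMSO.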
With `CCC(C)(C)C(=O)O[C@H]1C[C@@H](C)C=C2C=C[C@H](C)[C@H](CC[C@@H]3C[C@@H](O)CC(=O)O3)[C@H]21`, the compound was called inactive.
Still for that read-out and setting: then `COc1ccc(/C=C/S(=O)(=O)NC(=O)c2ccc(C)cc2Cl)cc1`, with “inactive”; and `CC(=O)c1ccc2c(c1)[C@H](NC(=O)c1ccc(F)cc1)[C@@H](O)C(C)(C)O2`, with “inactive”; and `CC(C)=CCC/C(C)=C/CO`, with “inactive”.
Still for that read-out and setting: then `CCc1cc(SCc2sc(-c3ccc(C(F)(F)F)cc3)nc2CN2CCN(c3ccc(OC)cc3)CC2)ccc1OCC(=O)O`, with “inactive”.
For `On1ccccc1=S`, the result was inactive.
For `CCNc1ccccc1`, the call was inactive.
For the compound `COc1cccc(-c2ccc(/C=C\CN3CCCCCC3)cc2Cl)c1`, the call was inactive.
